# Laboratory results as given in PubChem BioAssay AID743291 (Broad Institute, 2014).
# Potency and affinity values are given separately. The source made the active and inactive calls.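 How the source made its calls: active means signal drop with fitted half-maximal dose at most twice the top valid dose, active in every repeat; inconclusive means repeats disagree, or flat partial inhibition, or poor fit; inactive means inactive in every repeat, including opposite effects.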
# Target: Caspase-3 (Homo sapiens) (UniProt P42574)
# Assay: human caspase-3 protease activity blockade – biochemical, fluorescence, cherry-picked samples, selectivity assay for caspase-6 allosteric inhibitor project, dose response (AID 743291)
# Caspase-3 (Homo sapiens), sequence (P42574 whole entry, looked up): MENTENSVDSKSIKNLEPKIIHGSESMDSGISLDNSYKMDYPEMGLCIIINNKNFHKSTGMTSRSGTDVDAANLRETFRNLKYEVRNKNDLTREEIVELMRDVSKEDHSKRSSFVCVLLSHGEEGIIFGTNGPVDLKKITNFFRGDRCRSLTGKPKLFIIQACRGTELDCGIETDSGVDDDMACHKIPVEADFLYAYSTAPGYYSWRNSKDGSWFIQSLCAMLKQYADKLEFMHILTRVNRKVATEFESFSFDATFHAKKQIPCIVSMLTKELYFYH
structure (smiles),measurement,value
CN1CCc2cc3c(c4c2C1Cc1ccccc1-4)OCO3 (stereo unspecified),outcome,inactive
